Test systems include DU-145 prostate; K-562 leukemia; MALME-3M melanoma; MDA-MB-231 breast; RXF 393 renal; SF-268 CNS; SF-295 CNS; SF-539 CNS; UACC-257 melanoma; M14 melanoma.
Holding throughout (assay): NCI-60 one-dose screen, 48 h (100 = growth as untreated, 0 = no growth, -100 = all killed)
What all share (conditions): 10 µM unless noted

Compounds without any hit were thinned out: in the full panel of roughly 83,000, 20% have a hit.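 Single-dose data. Exposure time 48 hours. Values below 10 considered active.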 A number with no mark means an inactive call. The source made the active and inactive calls.

Take `Cc1ccccc1COc1ccc(-c2ccnn2-c2ccc(Cl)cc2)cc1`: the growth was 88.1% with DU-145 prostate; 13.7% in the test with K-562 leukemia; 67.2% in the test with MALME-3M melanoma; 84.2% in the test with MDA-MB-231 breast; 60.3% with RXF 393 renal; 80.5% in the test with SF-268 CNS. The growth in the test with SF-295 CNS was 53.1%; in the test on SF-539 CNS it was 71.8%; in the test with UACC-257 melanoma, 75.7%; with M14 melanoma, 39%.

Regarding `N#Cc1cnn(-c2nc3c(Cl)cccc3s2)c1N`, the growth in the test on DU-145 prostate is 96%; in the test on K-562 leukemia, 92.8%; with MALME-3M melanoma, 85.9%; in the test with MDA-MB-231 breast, 60.6%; in the test with RXF 393 renal, 92.7%; in the test on SF-268 CNS, 87%. For the same molecule, the growth in the test with SF-295 CNS was 82.3%; in the test on SF-539 CNS it was 82.2%; in the test on UACC-257 melanoma, 102%; with M14 melanoma it was 96.1%.

For the molecule `CC1=CC(=NN=c2cc(C)n([O-])c(C)c2)C=C(C)[N+]1=O`, the growth in the test with DU-145 prostate is 107%; in the test with K-562 leukemia, 85%; with MALME-3M melanoma it was 106%; with MDA-MB-231 breast, 97.7%; with RXF 393 renal, 87.8%; with SF-268 CNS, 106%. Besides, the growth with SF-295 CNS was 112%; with SF-539 CNS it was 105%; in the test on UACC-257 melanoma it was 77.4%; in the test on M14 melanoma it was 77.2%.

As for `CC(O)CN1CC(O)=C(c2nc3ccccc3s2)C1=N` (stereo not given), the growth in the test on DU-145 prostate was 115%; with K-562 leukemia it was 105%; in the test on MALME-3M melanoma, 97.6%; in the test on MDA-MB-231 breast, 108%; in the test on RXF 393 renal, 113%; with SF-268 CNS it was 108%. Besides, the growth in the test on SF-295 CNS is 129%; in the test on SF-539 CNS it was 104%; in the test on UACC-257 melanoma it was 119%; with M14 melanoma it was 114%.

As for `Cn1c(O)c(N=NC(=O)c2cc(-c3ccccc3)on2)c2ccccc21`, the growth is 107% in the test with DU-145 prostate; 116% in the test on K-562 leukemia; 88.7% in the test with MALME-3M melanoma; 95.6% in the test on MDA-MB-231 breast; 104% with RXF 393 renal; 100% in the test with SF-268 CNS. The growth in the test with SF-295 CNS is 99.8%; with SF-539 CNS, 99.9%; with UACC-257 melanoma, 119%; in the test with M14 melanoma, 101%.

As to `CN(C)S(=O)(=O)c1ccc(S(=O)(=O)Nc2cccc(Cl)c2N2CCCCC2)cc1`, the growth in the test on DU-145 prostate was 89.1%; with K-562 leukemia, 55.6%; with MALME-3M melanoma it was 106%; with MDA-MB-231 breast, 66.6%; in the test with RXF 393 renal, 88%; in the test on SF-268 CNS, 89.5%. The growth with SF-295 CNS was 78.1%; in the test on SF-539 CNS, 94%; with UACC-257 melanoma it was 74.1%; with M14 melanoma, -35.4% (active).

For the molecule `COc1cc(/C=C/C(=O)c2ccc(O)c(CN3CCN(c4cc5c(cc4F)c(=O)c(C(=O)O)cn5C4CC4)CC3)c2)cc(OC)c1OC`, the growth was 24.6% in the test on DU-145 prostate; 10.6% with K-562 leukemia; 74.3% with MALME-3M melanoma; 76.7% with MDA-MB-231 breast; 28.1% in the test with RXF 393 renal; 54.9% with SF-268 CNS. Further, the growth in the test on SF-295 CNS was 86.5%; with SF-539 CNS, 49.6%; in the test with UACC-257 melanoma, 64.5%; in the test on M14 melanoma it was 48.8%.

Turning to `CC(C)C[C@@H](NC(=O)[C@@H](Cc1ccccc1)NC(=O)c1cnccn1)B1Oc2ccc(C[C@H](NC(=O)[C@H](Cc3ccc4c(c3)OB([C@@H](CC(C)C)NC(=O)[C@@H](Cc3ccccc3)NC(=O)c3cnccn3)O4)NC(=O)[C@@H](N)CC3CCC4OB([C@@H](CC(C)C)NC(=O)[C@@H](CC5CCCCC5)NC(=O)C5CNCCN5)OC4C3)C(=O)NCCCC[C@@H]3NC(=O)[C@@H](Cc4ccccc4)NC(=O)[C@H](CC(=O)O)NC(=O)CNC(=O)[C@H](CCCNC(=N)N)NC3=O)cc2O1` (stereo not given in full), the growth in the test on DU-145 prostate was -44.8% (active); in the test with K-562 leukemia it was -0.546% (active); with MALME-3M melanoma it was -20.3% (active); in the test on MDA-MB-231 breast, -7.69% (active); in the test on RXF 393 renal, -89.2% (active); with SF-268 CNS it was -52.7% (active). The growth in the test on SF-295 CNS is -68.6% (active); with SF-539 CNS it was -37.6% (active); in the test on UACC-257 melanoma it was -11.7% (active); with M14 melanoma it was 0.189% (active).

As to `COc1ccc(Nc2nc(SC)nc(-c3cccc([N+](=O)[O-])c3)c2C#N)cc1`, the growth with DU-145 prostate was 80.6%; in the test with K-562 leukemia it was 93.6%; in the test on MALME-3M melanoma it was 61.7%; with MDA-MB-231 breast it was 45.1%; in the test with RXF 393 renal, 60%; in the test on SF-268 CNS, 71.6%. Also, the growth was 69.3% in the test with SF-295 CNS, 69% with SF-539 CNS, 89.5% in the test with UACC-257 melanoma and 74.9% in the test on M14 melanoma.

For the molecule `COc1ccc(C(=S)N2CCN(c3cccc(Cl)c3)CC2)cc1`, the growth in the test with DU-145 prostate is 121%; in the test on K-562 leukemia, 119%; in the test with MALME-3M melanoma, 138%; in the test on MDA-MB-231 breast it was 101%; in the test with RXF 393 renal, 160%; in the test on SF-268 CNS, 102%. Further, the growth with SF-295 CNS was 111%; in the test with SF-539 CNS, 92.2%; with UACC-257 melanoma it was -2.46% (active); in the test with M14 melanoma it was 101%.

Consider `CCOC(=O)c1c(CN2CCN(C)CC2)nc2ccc(Cl)cc2c1-c1ccccc1`, for which the growth in the test with DU-145 prostate was 85.7%; with K-562 leukemia, 11.7%; in the test on MALME-3M melanoma it was 38.6%; in the test with MDA-MB-231 breast, 70.7%; in the test on RXF 393 renal, 42.9%; with SF-268 CNS it was 77.9%. Further, the growth in the test with SF-295 CNS is 28.8%; in the test with SF-539 CNS, 61.9%; with UACC-257 melanoma, -38% (active); in the test on M14 melanoma, -24.5% (active).

Regarding `Cc1cc(NS(=O)(=O)c2ccc(-c3cnc(C4CC4)o3)cc2)ccc1Cl`, the growth in the test with DU-145 prostate is 14.3%; with K-562 leukemia it was 10.2%; in the test on MALME-3M melanoma it was 46.3%; in the test with MDA-MB-231 breast it was 33.9%; in the test on RXF 393 renal it was -10.7% (active); in the test on SF-268 CNS, 49.4%. For the same molecule, the growth in the test on SF-295 CNS is 1.8% (active); with SF-539 CNS, -28.6% (active); with UACC-257 melanoma, 45%; in the test on M14 melanoma, 4.78% (active).

Turning to `CCC([N+](=O)[O-])S(=O)(=O)c1ccc(C)cc1` (stereo not given), the growth was 160% with DU-145 prostate; 115% in the test on K-562 leukemia; 143% in the test on MALME-3M melanoma; 103% in the test with MDA-MB-231 breast; 97.1% in the test on RXF 393 renal; 126% in the test on SF-268 CNS. Further, the growth in the test with SF-295 CNS is 111%; in the test on SF-539 CNS, 94.5%; in the test with UACC-257 melanoma it was 102%; with M14 melanoma, 103%.

For the origin of these results see PubChem BioAssay (NCI).
